Experiments:
Assay in all cases: DAPPL (digital affinity profiling via proximity ligation, sequencing); 10 mM Tris-HCl pH 7.5, 50 mM NaCl, 1 mM DTT, 4% glycerol, room temperature, 30 min; GST-TFs on glutathione beads, 16-mer random dsDNA library, 0.1% formaldehyde crosslink after washing; high values mean tight binding
FEV = biological target: T1, FEV (Homo sapiens, UniProt Q99581 1-238); conditions: protein: recombinant; tags: N-terminal GST; dsDNA, one strand shown
T1 sequence: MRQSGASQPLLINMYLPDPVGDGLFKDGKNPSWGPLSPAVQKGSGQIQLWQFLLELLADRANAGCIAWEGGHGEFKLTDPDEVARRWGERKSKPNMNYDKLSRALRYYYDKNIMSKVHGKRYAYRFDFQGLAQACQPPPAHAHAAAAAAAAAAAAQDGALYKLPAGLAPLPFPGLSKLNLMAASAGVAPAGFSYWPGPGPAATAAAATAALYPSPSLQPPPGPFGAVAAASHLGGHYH
Summary of the method: (§1)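 The binding signal reported is, for every hexamer, its read frequency for a factor over its read frequency for the tag-only sample. Reads came from pools of yeast-expressed, GST-fused human transcription factors on glutathione beads, barcoded with DNA and mixed with that sample, which were incubated with 200 nmole of a random double-stranded 16-mer DNA library in Tris/NaCl/DTT/glycerol buffer at room temperature for 30 min. After washing, the pools were crosslinked with 0.1% formaldehyde, proximity-ligated with BsaI/T4 ligase for 1 h at 37 °C, PCR-amplified and sequenced on an Illumina NextSeq500.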

ETV5 = ETV5 (Homo sapiens, UniProt P41161 1-510); conditions: protein: recombinant; tags: N-terminal GST; dsDNA, one strand shown
Summary of the method: as §1

HSF1 = HSF1 (Homo sapiens, UniProt Q00613 1-529); conditions: protein: recombinant; tags: N-terminal GST; chain copies: 3; dsDNA, one strand shown
Summary of the method: as §1

SPIC = biological target: T2, SPIC (Homo sapiens, UniProt Q8N5J4 1-248); conditions: protein: recombinant; tags: N-terminal GST; dsDNA, one strand shown
T2 sequence: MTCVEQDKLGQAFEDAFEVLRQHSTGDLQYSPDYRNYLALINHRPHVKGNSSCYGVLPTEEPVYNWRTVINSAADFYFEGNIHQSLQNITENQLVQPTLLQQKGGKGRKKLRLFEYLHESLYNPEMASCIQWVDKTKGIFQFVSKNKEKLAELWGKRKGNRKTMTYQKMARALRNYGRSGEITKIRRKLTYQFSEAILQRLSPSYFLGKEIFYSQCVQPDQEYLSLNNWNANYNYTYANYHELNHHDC
Summary of the method: as §1

ELF4 = ELF4 (Homo sapiens, UniProt Q99607 1-663); conditions: protein: recombinant; tags: N-terminal GST; dsDNA, one strand shown
Summary of the method: as §1

ELK4 = biological target: T3, ELK4 (Homo sapiens, UniProt P28324-2 1-405); conditions: protein: recombinant; tags: N-terminal GST; dsDNA, one strand shown
T3 sequence: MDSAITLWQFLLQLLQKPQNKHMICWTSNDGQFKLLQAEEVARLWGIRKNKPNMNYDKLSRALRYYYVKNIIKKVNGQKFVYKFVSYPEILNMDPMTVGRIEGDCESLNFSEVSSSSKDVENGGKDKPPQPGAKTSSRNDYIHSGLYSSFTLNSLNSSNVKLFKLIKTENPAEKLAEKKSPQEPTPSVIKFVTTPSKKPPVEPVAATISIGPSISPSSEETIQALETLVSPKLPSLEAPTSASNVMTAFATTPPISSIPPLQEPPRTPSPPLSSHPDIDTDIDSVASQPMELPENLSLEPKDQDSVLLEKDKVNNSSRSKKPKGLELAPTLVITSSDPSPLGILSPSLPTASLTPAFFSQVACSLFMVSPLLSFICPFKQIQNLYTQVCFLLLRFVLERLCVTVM
Summary of the method: as §1

ETV2 = biological target: T4, ETV2 (Homo sapiens, UniProt O00321 1-342); conditions: protein: recombinant; tags: N-terminal GST; dsDNA, one strand shown
T4 sequence: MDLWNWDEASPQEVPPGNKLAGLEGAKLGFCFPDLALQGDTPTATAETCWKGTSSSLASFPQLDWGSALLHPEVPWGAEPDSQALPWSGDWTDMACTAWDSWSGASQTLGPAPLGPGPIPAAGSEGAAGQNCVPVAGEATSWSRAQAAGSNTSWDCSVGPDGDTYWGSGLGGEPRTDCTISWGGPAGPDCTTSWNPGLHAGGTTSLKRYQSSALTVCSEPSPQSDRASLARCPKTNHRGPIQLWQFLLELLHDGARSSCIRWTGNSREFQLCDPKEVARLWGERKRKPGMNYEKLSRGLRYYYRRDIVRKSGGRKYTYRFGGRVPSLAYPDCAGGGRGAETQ
Summary of the method: as §1

ELF3 = biological target: T5, ELF3 (Homo sapiens, UniProt P78545 1-371); conditions: protein: recombinant; tags: N-terminal GST; dsDNA, one strand shown
T5 sequence: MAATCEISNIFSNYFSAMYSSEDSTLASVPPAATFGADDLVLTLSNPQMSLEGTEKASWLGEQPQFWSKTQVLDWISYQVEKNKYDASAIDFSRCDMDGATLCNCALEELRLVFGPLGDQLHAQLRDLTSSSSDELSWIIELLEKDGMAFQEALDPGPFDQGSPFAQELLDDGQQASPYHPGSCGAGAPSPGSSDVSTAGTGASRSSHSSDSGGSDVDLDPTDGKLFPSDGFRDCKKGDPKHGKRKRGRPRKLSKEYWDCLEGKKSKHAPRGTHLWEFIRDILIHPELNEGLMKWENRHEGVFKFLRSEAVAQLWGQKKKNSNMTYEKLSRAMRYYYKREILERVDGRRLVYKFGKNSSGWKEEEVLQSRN
Summary of the method: as §1

CRX = CRX (Homo sapiens, UniProt O43186 1-299); conditions: protein: recombinant; tags: N-terminal GST; dsDNA, one strand shown
Summary of the method: as §1

ETV1 = ETV1 (Homo sapiens, UniProt P50549 1-477); conditions: protein: recombinant; tags: N-terminal GST; dsDNA, one strand shown
Summary of the method: as §1

ERF = biological target: T6, ERF (Homo sapiens, UniProt P50548 1-548); conditions: protein: recombinant; tags: N-terminal GST; dsDNA, one strand shown
T6 sequence: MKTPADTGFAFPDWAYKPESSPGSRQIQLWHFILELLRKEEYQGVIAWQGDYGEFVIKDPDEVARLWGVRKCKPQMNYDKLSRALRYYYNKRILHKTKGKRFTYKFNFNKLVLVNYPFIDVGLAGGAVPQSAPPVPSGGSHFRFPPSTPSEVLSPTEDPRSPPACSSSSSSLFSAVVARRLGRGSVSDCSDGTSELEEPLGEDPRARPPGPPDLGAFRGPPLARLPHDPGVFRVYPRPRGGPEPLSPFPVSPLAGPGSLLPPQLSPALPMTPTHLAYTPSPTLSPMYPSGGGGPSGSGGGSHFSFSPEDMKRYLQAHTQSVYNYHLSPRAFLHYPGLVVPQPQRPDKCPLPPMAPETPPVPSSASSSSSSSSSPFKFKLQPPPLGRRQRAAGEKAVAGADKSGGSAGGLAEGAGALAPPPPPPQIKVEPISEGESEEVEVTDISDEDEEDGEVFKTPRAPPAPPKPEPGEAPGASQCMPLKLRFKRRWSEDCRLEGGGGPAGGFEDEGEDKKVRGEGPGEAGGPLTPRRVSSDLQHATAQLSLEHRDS
Summary of the method: as §1

ETV3L = biological target: T7, ETV3L (Homo sapiens, UniProt Q6ZN32 1-361); conditions: protein: recombinant; tags: N-terminal GST; dsDNA, one strand shown
T7 sequence: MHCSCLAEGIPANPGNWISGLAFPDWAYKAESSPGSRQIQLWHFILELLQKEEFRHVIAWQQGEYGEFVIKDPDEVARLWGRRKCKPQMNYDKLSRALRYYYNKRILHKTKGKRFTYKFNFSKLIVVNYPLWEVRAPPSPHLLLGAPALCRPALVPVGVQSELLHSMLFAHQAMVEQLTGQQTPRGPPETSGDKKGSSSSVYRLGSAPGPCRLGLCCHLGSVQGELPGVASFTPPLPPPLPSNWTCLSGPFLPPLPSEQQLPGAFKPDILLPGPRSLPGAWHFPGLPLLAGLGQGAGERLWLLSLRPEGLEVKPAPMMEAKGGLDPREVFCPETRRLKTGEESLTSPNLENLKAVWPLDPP
Summary of the method: as §1

ETS2 = biological target: T8, ETS2 (Homo sapiens, UniProt P15036 1-469); conditions: protein: recombinant; tags: N-terminal GST; dsDNA, one strand shown
T8 sequence: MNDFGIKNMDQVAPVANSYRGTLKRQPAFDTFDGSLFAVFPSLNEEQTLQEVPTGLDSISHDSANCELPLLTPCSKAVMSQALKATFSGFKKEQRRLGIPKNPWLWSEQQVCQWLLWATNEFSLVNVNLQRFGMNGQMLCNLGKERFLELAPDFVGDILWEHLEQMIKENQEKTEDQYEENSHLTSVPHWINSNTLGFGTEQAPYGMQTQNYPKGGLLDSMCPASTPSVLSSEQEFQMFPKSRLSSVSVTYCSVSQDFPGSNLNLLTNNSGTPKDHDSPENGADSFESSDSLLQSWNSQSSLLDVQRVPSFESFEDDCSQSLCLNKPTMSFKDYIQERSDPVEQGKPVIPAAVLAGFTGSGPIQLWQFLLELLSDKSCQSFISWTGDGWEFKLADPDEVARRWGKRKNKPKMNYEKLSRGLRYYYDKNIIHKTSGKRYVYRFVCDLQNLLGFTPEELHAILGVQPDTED
Summary of the method: as §1

SPDEF = biological target: T9, SPDEF (Homo sapiens, UniProt O95238 1-335); conditions: protein: recombinant; tags: N-terminal GST; dsDNA, one strand shown
T9 sequence: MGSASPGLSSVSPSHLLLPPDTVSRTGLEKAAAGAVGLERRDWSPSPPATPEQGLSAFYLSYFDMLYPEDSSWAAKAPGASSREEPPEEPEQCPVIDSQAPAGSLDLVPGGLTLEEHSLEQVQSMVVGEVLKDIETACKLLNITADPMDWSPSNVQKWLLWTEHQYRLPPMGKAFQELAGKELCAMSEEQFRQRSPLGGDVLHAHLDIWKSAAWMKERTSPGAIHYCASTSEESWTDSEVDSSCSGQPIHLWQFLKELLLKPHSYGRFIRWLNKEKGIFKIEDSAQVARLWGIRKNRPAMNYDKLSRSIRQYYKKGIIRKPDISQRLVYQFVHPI
Summary of the method: as §1

ETV7 = biological target: T10, ETV7 (Homo sapiens, UniProt Q9Y603 1-341); conditions: protein: recombinant; tags: N-terminal GST; dsDNA, one strand shown
T10 sequence: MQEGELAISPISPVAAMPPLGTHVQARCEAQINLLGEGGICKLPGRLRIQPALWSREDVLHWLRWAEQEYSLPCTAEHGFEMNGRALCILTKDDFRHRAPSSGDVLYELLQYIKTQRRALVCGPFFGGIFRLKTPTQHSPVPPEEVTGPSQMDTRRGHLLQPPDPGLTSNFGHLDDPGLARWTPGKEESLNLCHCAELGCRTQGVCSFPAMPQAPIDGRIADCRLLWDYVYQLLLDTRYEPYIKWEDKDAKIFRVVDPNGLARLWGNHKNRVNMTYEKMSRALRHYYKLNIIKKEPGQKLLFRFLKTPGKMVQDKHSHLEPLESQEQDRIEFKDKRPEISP
Summary of the method: as §1

ELF5 = biological target: T11, ELF5 (Homo sapiens, UniProt Q9UKW6-2 1-255); conditions: protein: recombinant; tags: N-terminal GST; dsDNA, one strand shown
T11 sequence: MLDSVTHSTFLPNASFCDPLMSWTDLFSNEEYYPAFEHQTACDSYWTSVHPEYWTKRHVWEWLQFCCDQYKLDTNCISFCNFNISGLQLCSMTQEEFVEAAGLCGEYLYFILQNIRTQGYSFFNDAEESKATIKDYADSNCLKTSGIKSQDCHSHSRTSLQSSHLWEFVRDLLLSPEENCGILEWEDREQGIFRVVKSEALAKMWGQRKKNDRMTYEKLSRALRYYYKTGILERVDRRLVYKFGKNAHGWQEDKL
Summary of the method: as §1

ETV3 = biological target: T12, ETV3 (Homo sapiens, UniProt P41162-2 1-143); conditions: protein: recombinant; tags: N-terminal GST; dsDNA, one strand shown
T12 sequence: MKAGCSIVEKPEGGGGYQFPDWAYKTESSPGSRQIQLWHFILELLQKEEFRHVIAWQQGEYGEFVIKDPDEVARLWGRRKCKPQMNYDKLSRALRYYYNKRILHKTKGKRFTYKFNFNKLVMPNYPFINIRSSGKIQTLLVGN
Summary of the method: as §1

ETV6 = ETV6 (Homo sapiens, UniProt P41212 1-452); conditions: protein: recombinant; tags: N-terminal GST; dsDNA, one strand shown
Summary of the method: as §1

Sequence of ETV6 (P41212 whole entry): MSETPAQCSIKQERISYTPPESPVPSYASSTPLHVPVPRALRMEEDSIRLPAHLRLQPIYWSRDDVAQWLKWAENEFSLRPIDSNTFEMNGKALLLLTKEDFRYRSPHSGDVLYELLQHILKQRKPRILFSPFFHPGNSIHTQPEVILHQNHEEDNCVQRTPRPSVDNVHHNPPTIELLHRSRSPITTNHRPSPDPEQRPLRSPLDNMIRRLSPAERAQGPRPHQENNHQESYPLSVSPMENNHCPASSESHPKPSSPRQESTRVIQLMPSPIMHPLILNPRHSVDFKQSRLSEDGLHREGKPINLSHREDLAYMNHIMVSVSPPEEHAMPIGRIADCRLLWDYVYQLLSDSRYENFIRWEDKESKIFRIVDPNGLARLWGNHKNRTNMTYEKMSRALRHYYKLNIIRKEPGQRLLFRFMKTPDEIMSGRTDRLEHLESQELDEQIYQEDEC
Sequence of ETV5 (P41161 whole entry): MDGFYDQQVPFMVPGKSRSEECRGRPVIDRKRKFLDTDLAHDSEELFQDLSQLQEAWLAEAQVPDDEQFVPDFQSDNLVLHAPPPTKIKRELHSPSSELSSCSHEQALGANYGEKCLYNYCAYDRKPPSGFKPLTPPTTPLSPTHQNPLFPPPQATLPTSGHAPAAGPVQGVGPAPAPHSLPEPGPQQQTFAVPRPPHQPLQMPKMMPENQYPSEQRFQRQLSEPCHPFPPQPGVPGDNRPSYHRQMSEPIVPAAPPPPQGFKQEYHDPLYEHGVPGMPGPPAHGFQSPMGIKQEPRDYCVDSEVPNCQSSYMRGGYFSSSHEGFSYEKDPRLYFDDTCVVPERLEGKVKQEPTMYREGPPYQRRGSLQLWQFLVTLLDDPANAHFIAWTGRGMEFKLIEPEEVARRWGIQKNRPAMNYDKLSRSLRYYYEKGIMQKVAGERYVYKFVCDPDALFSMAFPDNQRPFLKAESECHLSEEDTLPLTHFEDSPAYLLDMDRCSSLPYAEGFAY
Sequence of ETV1 (P50549 whole entry): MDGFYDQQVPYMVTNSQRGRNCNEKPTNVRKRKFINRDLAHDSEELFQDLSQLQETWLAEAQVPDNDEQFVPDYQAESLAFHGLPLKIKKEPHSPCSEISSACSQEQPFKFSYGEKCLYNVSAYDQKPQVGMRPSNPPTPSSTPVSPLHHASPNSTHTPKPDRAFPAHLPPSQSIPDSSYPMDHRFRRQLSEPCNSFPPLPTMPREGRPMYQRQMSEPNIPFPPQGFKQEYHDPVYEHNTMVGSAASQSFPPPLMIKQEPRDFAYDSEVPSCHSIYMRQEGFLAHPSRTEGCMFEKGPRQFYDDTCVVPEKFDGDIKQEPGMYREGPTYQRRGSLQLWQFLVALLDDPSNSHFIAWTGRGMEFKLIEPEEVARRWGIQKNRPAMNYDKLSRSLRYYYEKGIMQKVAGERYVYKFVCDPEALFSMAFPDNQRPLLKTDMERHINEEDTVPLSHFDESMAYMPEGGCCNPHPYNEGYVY
Sequence of HSF1 (Q00613 whole entry): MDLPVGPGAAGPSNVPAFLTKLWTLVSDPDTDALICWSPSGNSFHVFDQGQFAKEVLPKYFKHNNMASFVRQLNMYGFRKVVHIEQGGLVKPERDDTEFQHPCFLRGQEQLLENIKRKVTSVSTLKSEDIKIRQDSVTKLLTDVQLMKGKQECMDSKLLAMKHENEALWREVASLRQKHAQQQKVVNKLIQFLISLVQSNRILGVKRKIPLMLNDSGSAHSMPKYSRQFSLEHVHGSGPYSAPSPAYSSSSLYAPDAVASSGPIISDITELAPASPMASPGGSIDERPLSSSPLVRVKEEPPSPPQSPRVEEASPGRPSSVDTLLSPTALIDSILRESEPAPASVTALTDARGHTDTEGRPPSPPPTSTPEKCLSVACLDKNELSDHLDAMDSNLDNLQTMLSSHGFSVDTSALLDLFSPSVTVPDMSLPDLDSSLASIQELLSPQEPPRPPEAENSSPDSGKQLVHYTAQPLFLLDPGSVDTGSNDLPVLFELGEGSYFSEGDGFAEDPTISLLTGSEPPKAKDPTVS
Sequence of ELF4 (Q99607 whole entry): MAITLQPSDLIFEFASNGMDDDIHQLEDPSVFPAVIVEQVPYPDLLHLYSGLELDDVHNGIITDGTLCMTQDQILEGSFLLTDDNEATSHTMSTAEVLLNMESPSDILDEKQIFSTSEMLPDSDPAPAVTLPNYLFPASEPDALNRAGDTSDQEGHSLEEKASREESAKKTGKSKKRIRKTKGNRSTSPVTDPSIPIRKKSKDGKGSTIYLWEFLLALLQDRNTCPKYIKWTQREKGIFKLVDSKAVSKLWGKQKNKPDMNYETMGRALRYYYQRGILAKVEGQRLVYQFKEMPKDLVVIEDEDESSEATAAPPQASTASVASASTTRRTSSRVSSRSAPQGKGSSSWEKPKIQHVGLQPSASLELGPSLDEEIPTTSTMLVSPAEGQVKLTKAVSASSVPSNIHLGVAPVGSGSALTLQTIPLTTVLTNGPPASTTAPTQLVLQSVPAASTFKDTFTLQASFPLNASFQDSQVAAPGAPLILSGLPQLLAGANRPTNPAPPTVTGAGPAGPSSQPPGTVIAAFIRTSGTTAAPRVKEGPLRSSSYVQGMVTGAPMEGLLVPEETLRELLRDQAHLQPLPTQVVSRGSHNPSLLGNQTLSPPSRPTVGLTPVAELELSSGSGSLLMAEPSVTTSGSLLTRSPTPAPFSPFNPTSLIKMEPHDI
Sequence of CRX (O43186 whole entry): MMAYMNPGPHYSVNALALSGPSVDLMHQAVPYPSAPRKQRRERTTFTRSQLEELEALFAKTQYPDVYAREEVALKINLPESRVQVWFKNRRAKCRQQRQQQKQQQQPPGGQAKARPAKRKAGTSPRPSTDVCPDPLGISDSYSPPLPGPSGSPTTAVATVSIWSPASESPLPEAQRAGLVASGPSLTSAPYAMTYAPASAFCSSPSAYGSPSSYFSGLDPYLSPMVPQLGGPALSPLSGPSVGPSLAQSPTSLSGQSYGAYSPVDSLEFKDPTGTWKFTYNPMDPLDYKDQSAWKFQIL

TATGAA
binding signal (FEV): 1.14 fold enrichment (6-mer frequency, TF over GST control) | binding signal (ETV5): 1.12 fold enrichment (6-mer frequency, TF over GST control) | binding signal (HSF1): 1.21 fold enrichment (6-mer frequency, TF over GST control) | binding signal (SPIC): 1.4 fold enrichment (6-mer frequency, TF over GST control) | binding signal (ELF4): 1.26 fold enrichment (6-mer frequency, TF over GST control) | binding signal (ELK4): 1.13 fold enrichment (6-mer frequency, TF over GST control) | binding signal (ETV2): 1.17 fold enrichment (6-mer frequency, TF over GST control) | binding signal (ELF3): 1.29 fold enrichment (6-mer frequency, TF over GST control) | binding signal (CRX): 1.25 fold enrichment (6-mer frequency, TF over GST control) | binding signal (ETV1): 1.14 fold enrichment (6-mer frequency, TF over GST control) | binding signal (ERF): 1.21 fold enrichment (6-mer frequency, TF over GST control) | binding signal (ETV3L): 1.21 fold enrichment (6-mer frequency, TF over GST control) | binding signal (ETS2): 1.27 fold enrichment (6-mer frequency, TF over GST control) | binding signal (SPDEF): 1.16 fold enrichment (6-mer frequency, TF over GST control) | binding signal (ETV7): 1.2 fold enrichment (6-mer frequency, TF over GST control) | binding signal (ELF5): 1.07 fold enrichment (6-mer frequency, TF over GST control) | binding signal (ETV3): 1.17 fold enrichment (6-mer frequency, TF over GST control) | binding signal (ETV6): 1.13 fold enrichment (6-mer frequency, TF over GST control)
